Test results: PubChem BioAssay (Tox21)
Values joined by “and” are separate entries in the source; they are usually repeats but may differ in a detail not shown here. Identical values can stand only once. Inconclusive results are not listed. Some compounds were tested as several samples or in several runs, with calls that do not always agree. Active and inactive are the calls of the source. Calls come from the whole dose curve; as a rule, active = well fitted cell-killing curve with a large enough effect in the repeat runs; inconclusive = weak or mixed curves, or effect the other way; inactive = no such curve, though single readings can be large or run the other way.

assay: qHTS assay for identifying genotoxic compounds that show differential cytotoxicity against isogenic chicken DT40 cell lines with known DNA damage response pathways - Rev3 mutant cell line (AID 743014); details: chicken DT40 Rev3-/- viability, CellTiter-Glo, 40 h; series mostly up to 68.4 µM; note: nearly all actives have a fitted effect of over 55% in size
Excerpt: National Center for Advancing Translational Sciences [NCATS]
NIH Chemical Genomics Center [NCGC]
U.S. Environmental Protection Agency [EPA]
National Institutes of Environmental Health Sciences [NIEHS]
National Toxicology Program [NTP]
U.S. Food and Drug Administration [FDA]
DNA repair pathways play a critical role in cellular homeostasis by repairing DNA damage induced by endogenous processes and xenobiotics. Isogenic chicken DT40 cell lines deficient in different DNA repair pathways can be used to identify genotoxic compounds and aid in characterizing the nature of the DNA damage induced. Two DNA repair-deficient cell lines with disrupted genes, Rad54/Ku70 or Rev3, were used to screen the Tox21 10K compound library. Possible genotoxicity was based on the presence of a significant increase in cytotoxicity in one or more of the DNA repair-deficient cell lines compared to that observed in the parental DNA repair-proficient cell line. CellTiter Glo viability assay (Promega, Madison, WI) was used to measure cell viability in these cells after compound treatment. This assay includes the data from the Rev3 mutant cell line.
Tox21 Assay Protocol Summary:
300 DT40 mutant cells in 5 uL/well were dispensed into white, solid-bottom 1536-well plates using a Multidrop Combi (ThermoFisher Scientific, Waltham, MA) dispenser. After the assay plates were incubated at 37 C/5% CO2 for approximately 0.5 hour, 23 nL of compounds dissolved in DMSO, positive controls or DMSO only was transferred into the assay plate by a pintool work station (Kalypsys, San Diego, CA). The assay plates were incubated at 37 C/5% CO2 for 40 hours. After 5 uL per well of CellTiter-Glo reagent was added into each well of the assay plates, the plates were incubated for 30 min at room temperature and the luminescence intensity of the plates was measured using a ViewLux (PerkinElmer, Shelton, CT) plate reader.
Potency is the fitted concentration of half-maximal effect.

SMILES	Potency
Oc1ccc(Nc2ccccc2)cc1	6.11 µM (active)
CC(=O)Nc1ccc(N)cc1	inactive
Cc1occc1C(=O)Nc1ccc(C(=O)N2CCC(F)(F)/C(=C\C(=O)N3CCC(N4CCCCC4)CC3)c3ccccc32)cc1	inactive
N#C/C(=C1\SCC(c2ccccc2Cl)S1)n1ccnc1 (stereo not given)	26.6 µM (active)
ON(Cc1ccccc1)Cc1ccccc1	inactive
COC(OC)(C(=O)c1ccccc1)c1ccccc1	15.3 µM (active)
CCC(C)(C)C1CCC(O)CC1 (stereo not given)	inactive
CO[Si](C)(OC)OC	inactive
NC(=O)Nc1ccc(Cl)cc1	inactive
Fc1ccccc1[C@@H](F)COC1CCC(Nc2ncnc3[nH]ncc23)CC1 (stereo not given in full)	17.2 µM (active)
CC(=O)Oc1ccc2c(c1)CC[C@@H]1[C@@H]2CC[C@]2(C)[C@@H](O)CC[C@@H]12	26.6 µM (active)
CCCCC(CC)CNCC(CC)CCCC (stereo not given)	inactive
CCCCCCCCCCOS(=O)(=O)O	inactive
Cc1cc(O)c(C(C)C)cc1Cl	inactive and 61.1 µM (active)
O=C(CCCN1CCN(c2ccc(F)cc2)CC1)NC1c2ccccc2CSc2ccccc21 (stereo not given)	26.6 µM (active)
COc1ccc(CCC(=O)c2c(O)cc(O[C@@H]3O[C@H](CO)[C@@H](O)[C@H](O)[C@H]3O[C@@H]3O[C@@H](C)[C@H](O)[C@@H](O)[C@H]3O)cc2O)cc1O	inactive
CC(C)(C)C(=O)C(Oc1ccc(Cl)cc1)n1ccnc1 (stereo not given)	26.6 µM (active)
CN(C)C(=O)Nc1ccc(Oc2ccc(Cl)cc2)cc1	24.3 µM (active)
COC(=O)[C@@H]1CC2=CC(=O)CC[C@]2(C)[C@@]23O[C@@H]2C[C@@]2(C)[C@@H](CC[C@@]24CCC(=O)O4)[C@H]13	inactive
Nc1ccc(S(=O)(=O)O)cc1	54.8 µM (active)

SMILES	Potency
CC(CCc1ccc2c(c1)OCO2)NN (stereo not given)	inactive
CO[C@H]1C=CO[C@@]2(C)Oc3c(C)c(O)c4c(O)c(c5c(c4c3C2=O)=NC2(CCN(CC(C)C)CC2)N=5)NC(=O)/C(C)=C\C=C/[C@H](C)[C@H](O)[C@@H](C)[C@@H](O)[C@@H](C)[C@H](OC(C)=O)[C@@H]1C	23.7 µM (active) and 47.5 µM (active)
COCc1c(C(C)C)nc(C(C)C)c(/C=C/[C@@H](O)C[C@@H](O)CC(=O)O)c1-c1ccc(F)cc1	0.0133 µM (active)
CN(C)CCOC1=Cc2ccccc2Sc2ccc(Cl)cc21	6.68 µM (active)
CC#N	inactive
CCC(C(=O)OCCOCCN(CC)CC)c1ccccc1 (stereo not given)	10.6 µM (active)
CC[C@H](NC(=O)c1cc(F)ccc1NS(=O)(=O)c1cccc2cccnc12)c1ccccc1	57.9 µM (active)
O=S(=O)(c1ccccc1)c1ccc(Cl)cc1	61.1 µM (active)
C1COCO1	inactive
CNCCCC1c2ccccc2C=Cc2ccccc21	12.7 µM (active)
O=C(OCCOCCO)c1ccccc1Nc1cccc(C(F)(F)F)c1	inactive
C[N+]1(C)CCC(=C(c2ccccc2)c2ccccc2)CC1	inactive
O=C(CCCCCCC(=O)Nc1ccccc1)NO	531 nM (active) and 841 nM (active)
CCCCCCOC(=O)CCCCCCCC(=O)OCCCCCC	inactive
NC(=O)Cn1c(=O)cc(CCN2CCN(c3nccc4sccc34)CC2)c2ccc(F)cc21	27.3 µM (active)
CC(C)C(OC(=O)c1ccccc1)C(C)(C)COC(=O)c1ccccc1 (stereo not given)	27.3 µM (active)
O=C(O)c1cccc(O)c1	inactive
O=C(O)c1snc(Cl)c1Cl	61.1 µM (active)
CCCCCCCCCCCCCCCCBr	inactive
Cc1oncc1C(=O)Nc1ccc(C(F)(F)F)cc1	804 nM (active) and 3.44 µM (active)
